Source: PubChem BioAssay AID1662 (Broad Institute, 2009)
About 4,000 (1.3%) of roughly 300,000 compounds were called active. The full list was thinned out, with actives kept by preference. Unmarked numbers belong to inactive results.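 Rule for the calls: active = mean replicate score, as percent of positive control median, at least 50; inconclusive = mean below 50 but one replicate at or above 50; inactive = mean and every replicate below 50.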

Assay: S. pyogenes SKKanGAS growth inhibitors in kanamycin, primary screen, streptokinase expression inhibitor project, SKKanGAS strain, BacTiter-Glo luminescence (AID 1662);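 note: strain carries kanamycin resistance gene driven by streptokinase promoter and grows in 40 µg/ml kanamycin; loss of luminescence reflects streptokinase promoter inhibition or plain growth inhibition; 0% = median of DMSO wells and 100% = positive control at its reference dose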
Details: 6 h, at 7.5 µM, active compounds read high
CCN(CC)S(=O)(=O)c1ccc(N2CCOCC2)c(NC(=O)C2COc3ccccc3O2)c1 (centres undefined) showed an inhibition of 2.77%. For CCOC(=O)c1sc(=S)n2c1[nH]c(=O)c1ccc(C(=O)OC)cc12, the inhibition was 66.6% (active). For N/C(=N/O)c1cccn1Cc1ccccc1[N+](=O)[O-], the inhibition was 0.341%. With O=C(N/N=C/c1ccc(O)cc1)/C(=C/c1ccc([N+](=O)[O-])cc1)NC(=O)c1ccccc1 the inhibition was -0.983%. For Cc1noc(C)c1C(=O)N(CC(=O)NC1CCCC1)Cc1ccccc1F, the inhibition was 2.6%. Work on Cc1ccc(OCc2n[nH]c(=S)n2-c2ccc(C)cc2)cc1 yielded an inhibition of -0.726%. For Cc1sc2nc(SCCO)n(-c3ccccc3)c(=O)c2c1C, the inhibition was 7.52%. In the case of CC(C)(C)Nc1nc(-c2ccccn2)nc2ccccc12, the inhibition is reported as 87.4% (active). Work on CCOc1ccccc1Nc1ccc2nonc2c1[N+](=O)[O-] yielded an inhibition of -0.208%. Work on COc1ccc(Nc2ncnc3sc(-c4ccccc4)cc23)c(OC)c1 yielded an inhibition of 17.7%. Cc1nc2nc(C)c(NS(=O)(=O)c3ccc(C(C)(C)C)cc3)c(=O)n2[nH]1 gave an inhibition of 19.7%. For Cc1ccc(C)c(NC(=S)NNC(=S)Nc2ccc(C(C)C)cc2)c1, the inhibition was 51.2% (active). With Nc1nc(NC(=O)/C=C/c2ccccc2)nn1-c1ccccc1 the inhibition was -11.5%. N#Cc1ccc(OCc2nnc(-c3ccc([N+](=O)[O-])cc3)o2)cc1 gave an inhibition of 4.26%. Work on Cc1ccc(C(=O)N/N=C\c2cc(Br)c(Br)o2)cn1 yielded an inhibition of 6.13%. CCCc1ccc(OCCNC(=O)c2ccco2)cc1 showed an inhibition of -5.79%. Compound C=CCSc1nc2c(c(=O)[nH]c(=O)n2C)n1Cc1ccccc1 has an inhibition of -11.2%. Compound CC1CCCN(S(=O)(=O)c2ccc(C(=O)Nc3nnc(-c4ccncc4)o3)cc2)C1 (centres undefined) has an inhibition of 20.4%. For Cc1ccccc1C(=O)OC1OC(=O)C(Cl)=C1Nc1ccccc1 (centres undefined), the inhibition was 3.76%. For COc1ccc(CCNC(=O)CSc2nc3[nH]ncc3c(=O)n2-c2cccc(C(F)(F)F)c2)cc1OC, the inhibition was -2.08%. With Cc1nc2ccc(S(=O)(=O)N(C)CC(=O)NC(C)c3ccccc3)cc2s1 (centres undefined) the inhibition was -15%. For COCC1CCN(C(=O)C2CCC(=O)N(CC3CCCCC3)C2)CC1 (centres undefined), the inhibition was -1.21%. In the case of O=[N+]([O-])/C=C/c1ccc2c(ccn2Cc2ccccc2)c1, the inhibition is reported as 81% (active). Work on CCOC(=O)c1c(-c2ccccc2)oc2cc(Br)c(O)cc12 yielded an inhibition of 12.5%. Compound C[C@H]1CC[C@]2(O[C@@H](CCO)C[C@@H](O)[C@@H]2O)O1 has an inhibition of -3.21%. In the case of CC(=O)Nc1nc(N(C)C)nc(N(C)C)n1, the inhibition is reported as 2.59%. In the case of COC(=O)C1=C(C)NC2=C(C(=O)c3ccccc32)C1c1ccc(-c2ccc(C(=O)O)cc2)o1 (centres undefined), the inhibition is reported as 60.6% (active). For O=C(Nc1ccc(F)cc1)c1ccc(S(=O)(=O)NCc2cccnc2)cc1, the inhibition was -0.655%. Compound COC(=O)c1cc(CNC(=O)CC(C)c2ccccc2)ccc1OC (centres undefined) has an inhibition of -1.27%. Compound CCN1CCN(C(c2cccnc2)c2cc(Cl)c3cccnc3c2O)CC1 (centres undefined) has an inhibition of 28.1%. CCOC(=O)N1CCN(c2cc(C)c([N+](=O)[O-])cc2F)CC1 showed an inhibition of 15.6%. In the case of CCCCn1c(SCC(=O)NCC2CCCO2)nc2ccc(N3CCOCC3)cc2c1=O (centres undefined), the inhibition is reported as 2.53%. For COc1ccc(C(=O)O)cc1S(=O)(=O)NCc1cccnc1, the inhibition was 0.329%. With COc1ccccc1C(C)NC(=O)Cc1ccsc1 (centres undefined) the inhibition was 5.44%. With S=C1Nc2cc(Cl)ccc2Sc2ccccc21 the inhibition was 3.58%. For O=C(Nc1nnc(C2=COCCO2)o1)c1ccc([N+](=O)[O-])s1, the inhibition was 63.4% (active). In the case of Cc1cc(C)c2nc(N(CCN(C)C)C(=O)/C=C/c3cccs3)sc2c1, the inhibition is reported as 3.15%. In the case of Cc1ccc(Nc2nc(-c3ccc(O)cc3O)cs2)nc1, the inhibition is reported as 20.8%. CC[N+]1(CC)CC2=Cc3ccccc3CC2C1 (centres undefined) showed an inhibition of 5.88%. O=C1/C(=C\c2ccccc2Cl)SC(=S)N1CCC(=O)N1CCCc2ccccc21 showed an inhibition of -4.28%. Compound COc1cccc(/C(C)=N/Nc2ncc(Cl)cc2Cl)c1 has an inhibition of -4.25%. Work on O=C(O)c1cccc(S(=O)(=O)Nc2ccc(O)cc2Sc2nc3ccccc3s2)c1 yielded an inhibition of 8.92%. For COc1nc(NC2CCCCC2)nc(N2CCCCCC2)n1, the inhibition was 75.9% (active). For CCn1cc(C(=O)NCCO)c(=O)c2cc(F)c(N3CCN(C)CC3)cc21, the inhibition was 1.21%. O=C(Nc1cc(C(F)(F)F)ccc1Cl)C(=O)N1CCCCC1 gave an inhibition of -4.87%. With O=C(COC(=O)c1ccccc1Br)Nc1nnc(-c2ccccc2)o1 the inhibition was 72.3% (active). For COc1ccc(C(=O)NC2=NCCS2)c(OC)c1, the inhibition was -2.91%. In the case of Nc1nonc1-n1nnc(C(=O)N/N=C/c2cc(Br)ccc2O)c1CSC1=NCCS1, the inhibition is reported as 107% (active). With Cc1cccc(OC(=O)c2sc3ncn(C)c(=O)c3c2C)c1 the inhibition was 82.2% (active). With Cn1nnc(NC(=S)NC(=O)c2ccccc2)n1 the inhibition was -0.537%. In the case of O=C(Cc1ccc(S(=O)(=O)N2CCOCC2)s1)NCCOc1ccccc1F, the inhibition is reported as 2.98%. Work on CCN(CC)c1ccc(S(=O)(=O)N2CCCCC2)cc1NC(=O)C1=COCCO1 yielded an inhibition of -12%. COc1ccc(NC(=O)CN(C)C(=O)/C=C/c2cn(Cc3ccccc3)nc2-c2cccnc2)cc1 gave an inhibition of 18.3%. Work on CCc1nc2ccc(C(=O)N3CCN(c4cccc(Cl)c4)CC3)cc2nc1CC yielded an inhibition of 7.12%. COc1ccc(C(=O)NCC(=O)N/N=C/c2ccc([N+](=O)[O-])s2)cc1OC gave an inhibition of -2.08%. For O=C(N/N=C/c1ccccc1O)C1CCCC1, the inhibition was 73.1% (active). With CC(=O)Nc1ccc(/C=N/NC(=O)c2cccs2)cc1 the inhibition was 5.44%. For O=C1c2ccccc2C2=Nc3ccccc3SC(c3ccccc3F)C12 (centres undefined), the inhibition was 52.9% (active). Cc1cccc(-c2nc3ccccc3c(=O)n2NC(=O)Cc2ccc(Cl)cc2)c1 showed an inhibition of -2.71%.
